Screens deposited in PubChem BioAssay by several laboratories.
Most compounds without a hit are left out; they make up all but 2.6% or so of the library.
EWS-Fli inh: blocks EWS/Fli oncoprotein-driven transcription | A673 NR0B1-luciferase reporter, viability-normalised | inhibition, % at 12.6 µM | 350,000 compounds, 0.67% hits | AID 651661;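 active = mean inhibition of at least 50% after viability correction, with every replicate also passing that limit; inconclusive = mean reaches 50% but only one of two replicates passes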;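 note: firefly luciferase signal divided by Alamar Blue viability fluorescence both relative to DMSO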
TWEAK Fn14 block: blocks TWEAK-Fn14 interaction in a reporter cell assay; TWEAK-stimulated Fn14 reporter cells, luciferase luminescence, 8 h; inhibition, % at 10 µM; 360,000 compounds, 2% hits; in the data active = inhibition above about 50%
LGR2 inh: blocks bursicon-induced cAMP signaling via Drosophila LGR2; HEK293 LGR2, CRE-luciferase, bursicon-stimulated, 4 h; inhibition, % at 9.99 µM; 380,000 compounds, 0.35% hits;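 active = drop in luminescence signal, shown as inhibition above about 50% in the replicate tests, limit read from the data, passing the limit was not always enough; inconclusive = probably only some replicates passing the limit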;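 note: agonist challenge used bursicon conditioned medium at about half maximal strength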
TROY signal inh: blocks TROY-dependent signaling in reporter cells; 360,000 compounds, 0.98% hits; Q293 LMP1-TROYcd NF-kB luciferase reporter, 4 h; inhibition, % at 10 µM;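 active = compounds whose plate-normalised and pattern-corrected inhibition of the luciferase reporter signal at the single screening dose is 50% or more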
LMP1 NFkB inh: Epstein-Barr LMP1 NF-kappaB reporter inhibition | AID 504558 | LMP1-induced NF-kappaB luciferase reporter cells, luminescence | 350,000 compounds, 0.69% hits | inhibition, % at 12.5 µM; in the data active = inhibition above about 41%; inconclusive = no clear call, values can overlap the other calls;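 note: 0% = neutral control wells and 100% = reference inhibitor control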
* = called active by the depositor; u = inconclusive; x = no result shown; ! = a repeat was not active.

SMILES | EWS-Fli inh | TWEAK Fn14 block | LGR2 inh | TROY signal inh | LMP1 NFkB inh
COc1cc2c(CCNC(C)=O)c[nH]c2cc1Cl | -6 | -1 | x | 8 | 74*
CSc1nccn1C(=O)c1ccccc1[N+](=O)[O-] | -5 | 108* | 6 | -9 | 4
COc1ccc(Nc2nc(N)nc(CCl)n2)cc1 | 44 | 3 | -32 | -23 | -13
CCn1c(SCC(=O)N/N=C/c2ccc(C)o2)nnc1-c1ccc(C)cc1 | x | 61* | 4 | -21 | -1
N#Cc1c(Sc2ncc(C(F)(F)F)cc2Cl)nsc1C/C=N\OCc1ccccc1Br | x | 67* | -14 | x | -3
CC(C)OCCCNC(=O)c1cc(-c2cccnc2)nc2ccccc12 | -5 | 13 | -5 | 8 | -2
COc1cc(OC)c2c(-c3cccc(-c4ccc(C(C)=O)cc4)c3)cc(=O)oc2c1 | x | 77* | x | 56* | -1
COc1cccc(C(=O)N2C[C@@H]3[C@H](c4ccccc42)[C@H](CO)N3C(=O)NC(C)C)c1 | 4 | x | 23 | x | x
CNc1ccc(/C=C2\CSc3ccccc3C2=O)cc1[N+](=O)[O-] | -13 | 83* | 8 | 62* | -8
COc1cccc(NC(=O)N2CCc3nc(Nc4ccc(C(C)C)cc4)ncc3C2)c1 | -25 | 75* | x | 71* | x
COCC#Cc1cnc2c(c1)C(=O)N([C@H](C)CO)C[C@@H](C)[C@@H](CN(C)C(=O)C1CCOCC1)O2 | 0 | x | -13 | x | x
O=C1NC(=S)S/C1=C\C=C\c1ccc([N+](=O)[O-])o1 | 70* | 50* | 20 | -27 | -48
O=c1oc2ccccc2cc1-c1ccccc1 | -71 | -13 | -37 | -64 | -9
CO[C@@H]1CN(C)C(=O)c2ccc(NC(=O)Nc3ccccc3F)cc2OC[C@@H](C)N(C(=O)c2cnccn2)C[C@H]1C | -4 | x | 1 | x | x
O=C(CCCC(=O)N1CCN(c2ccccc2F)CC1)N1CCN(c2ccccc2F)CC1 | x | 31 | x | 39 | 0
C[C@H]1CN([C@@H](C)CO)C(=O)c2cc(C#CCC3CCCC3)cnc2O[C@H]1CN(C)C(=O)CN(C)C | -9 | x | -1 | x | x
CN(C)CC(=O)N[C@@H]1CC[C@H](CC(=O)NCCN2CCCCC2)O[C@H]1CO | -2 | x | 19 | x | x
O=C(NC1CCCC1)[C@@H]1[C@@H](CO)[C@@H]2Cn3c(ccc(-c4cccnc4)c3=O)[C@@H]2N1CC1CC1 | -5 | x | 4 | x | x
CO[C@H]1CN(C)C(=O)c2ccc(NC(=O)C3CC3)cc2OC[C@@H](C)N(CCC(F)(F)F)C[C@H]1C | 2 | x | 13 | x | x
CCOC(=O)C1=C(C)N(C)C(=O)NC1c1ccccc1OC (configuration not stated) | x | 5 | x | 15 | 40*
Cn1nc([N+](=O)[O-])nc1Sc1ccc(Cl)cc1 | x | -3 | -21 | 15 | -6
O=C(Nc1ccc(Cl)cc1)N[C@@H]1CC[C@H](CCn2cc(C3(O)CCCC3)nn2)O[C@H]1CO | 0 | x | 13 | x | x
Cc1cccc(N2CCN(C(=O)C3CCN(c4ncnc5c4nc4n5CCCCC4)CC3)CC2)c1C | x | 80* | u | 65* | 11
CO[C@@H]1CN(C)C(=O)c2ccc(NC(=O)c3ccccc3)cc2OC[C@@H](C)NC[C@@H]1C | -2 | x | 12 | x | x
O=C(O)c1ccc(-n2c(O)c(C=C3N=c4ccccc4=N3)sc2=S)cc1 | 8 | 54* | 2 | -7 | -7
SMILES | EWS-Fli inh | TWEAK Fn14 block | LGR2 inh | TROY signal inh | LMP1 NFkB inh
Cc1noc(C)c1NC(=O)N(C)C[C@H]1Oc2ccc(NS(=O)(=O)c3ccc(Cl)cc3)cc2CC(=O)N([C@H](C)CO)C[C@H]1C | 13 | x | -5 | x | x
Cc1ccc(C)c(C(=O)CSc2nnc(C)s2)c1 | -31 | -4 | -13 | -30 | 6
C[C@@H]1CN([C@@H](C)CO)C(=O)c2cc(-c3ccc(F)cc3)cnc2O[C@@H]1CN(C)C(=O)Cc1ccccn1 | -13 | x | -6 | x | x
CCC(=O)Nc1ccc2c(c1)C(=O)N(C)[C@H]1CC[C@H](CC(=O)NCc3ccc(OC)cc3)O[C@@H]1CO2 | 2 | x | -21 | x | x
Cc1cc(/C=C2\SC(=S)N(C)C2=O)c(C)n1-c1ccc(O)cc1 | 75* | 104* | 64* | 82* | 48*
O=C(c1cn(Cc2ccccc2)nc1-c1ccccc1)N1CCN(c2ccccn2)CC1 | 54* | 16 | -2 | 1 | 24
CC1(C)CC(=O)C/C(=N/Nc2nc3ccccc3s2)C1 | 9 | 69* | 3 | 63* | -14
CO[C@@H]1CN(C)C(=O)c2cc(NC(=O)Nc3ccc(Cl)cc3)ccc2OC[C@@H](C)N(C(=O)Nc2c(C)noc2C)C[C@@H]1C | -13 | x | 3 | x | x
Cc1cc(=O)oc2cc(Oc3ncccc3[N+](=O)[O-])ccc12 | -7 | 1 | 7 | 27 | 0
COc1cccc(C(=O)Oc2c(Br)cc(Br)cc2/C=N/NC(=O)c2cc(C)[nH]n2)c1 | 2 | 52* | 21 | 28 | 19
Cc1cc(Br)ccc1NC(=O)CNC(=O)Cn1ncc(Cl)c(Cl)c1=O | 27 | 60* | 74* | 28 | 83*
O=C(NC1CCCCC1)C(c1ccccc1)N(Cc1ccco1)C(=O)c1csnn1 (configuration not stated) | 1 | 64* | 1 | 4 | -18
C[C@H](CO)N1C[C@H](C)[C@@H](CN(C)Cc2ccc(C(=O)O)cc2)OCCCC[C@H](C)Oc2ccc(NC(=O)Cc3ccccc3)cc2C1=O | -3 | x | 2 | x | x
C[C@H](CO)N1C[C@H](C)[C@H](CN(C)S(C)(=O)=O)OCCCC[C@H](C)Oc2ccc(NC(=O)CCCN(C)C)cc2C1=O | -13 | x | -12 | x | x
CCCOc1ccc(/C=N/Nc2ccccc2[N+](=O)[O-])c(O)c1 | 23 | 98* | x | 91* | 24
COc1cc(/C=N/Nc2nc3c(c(=O)n(C)c(=O)n3C)n2Cc2ccccc2)ccc1OC(=O)c1ccco1 | 32 | 72* | 51* | 42 | 6
Cc1cc(Sc2nnc(N)s2)c2ccccc2n1 | 10 | 90* | 58* | 37 | 71*
O=C(c1ccc2c(=O)n(Cc3ccc(Cl)cc3)c(=S)[nH]c2c1)N1CCOCC1 | x | 75* | 12 | 44 | 18
CC(C)NC(=O)Nc1ccc2c(c1)C(=O)N([C@@H](C)CO)C[C@H](C)[C@@H](CN(C)Cc1ccccc1)OCCCC[C@H](C)O2 | -3 | x | -30 | x | x
C[C@H](CO)N1C[C@H](C)[C@H](CN(C)Cc2ccc(C(=O)Nc3ccccc3N)cc2)OCCCC[C@H](C)Oc2ccc(N(C)C)cc2C1=O | 9 | x | x | x | x
Cc1ccc(C(=O)/C=C/Nc2ccccn2)cc1 | x | 102* | x | 47 | 69*
CCOC(=O)c1c(CSC(=N)N)n(-c2ccc(C)cc2)c2cc(Br)c(OC(C)=O)cc12 | x | 92* | x | 33 | -76
COc1ccc2nc(Nc3nc(CSc4nnnn4-c4ccccc4)cc(=O)[nH]3)nc(C)c2c1 | x | 57* | x | 23 | 4
O=[N+]([O-])c1ccc(S(=O)(=O)c2ccccc2)nc1 | 58* | 54* | 52* | 58* | 53*
O=C(O)c1c2c(nc3ccccc13)/C(=C/c1ccc(OC(F)F)cc1)CCC2 | -26 | -16 | -23 | -39 | -10
